Results filed as inconclusive are left out. Where a call stands in place of a potency, no number is given. The source made the active and inactive calls. Calls come from the whole dose curve; as a rule, active = well fitted inhibition curve with a large enough effect; inconclusive = small, poorly fitted or top-dose-only effect; inactive = no such curve, though single readings can be large or run the other way.
These compounds were tested against Rap guanine nucleotide exchange factor 3 (Homo sapiens) (UniProt O95398) (assay: Confirmatory qHTS for antagonist of cAMP-regulated guanine nucleotide exchange factor 3 (EPAC1) (AID 1645880; note: nearly all actives have a fitted effect of over 55% in size)). Details: EPAC1 Rap1B-BODIPY-GDP exchange, fluorescence; activity, negative = inhibition: at 115 µM (top of the series).
Chain of Rap guanine nucleotide exchange factor 3 (Homo sapiens) (O95398 whole entry, looked up): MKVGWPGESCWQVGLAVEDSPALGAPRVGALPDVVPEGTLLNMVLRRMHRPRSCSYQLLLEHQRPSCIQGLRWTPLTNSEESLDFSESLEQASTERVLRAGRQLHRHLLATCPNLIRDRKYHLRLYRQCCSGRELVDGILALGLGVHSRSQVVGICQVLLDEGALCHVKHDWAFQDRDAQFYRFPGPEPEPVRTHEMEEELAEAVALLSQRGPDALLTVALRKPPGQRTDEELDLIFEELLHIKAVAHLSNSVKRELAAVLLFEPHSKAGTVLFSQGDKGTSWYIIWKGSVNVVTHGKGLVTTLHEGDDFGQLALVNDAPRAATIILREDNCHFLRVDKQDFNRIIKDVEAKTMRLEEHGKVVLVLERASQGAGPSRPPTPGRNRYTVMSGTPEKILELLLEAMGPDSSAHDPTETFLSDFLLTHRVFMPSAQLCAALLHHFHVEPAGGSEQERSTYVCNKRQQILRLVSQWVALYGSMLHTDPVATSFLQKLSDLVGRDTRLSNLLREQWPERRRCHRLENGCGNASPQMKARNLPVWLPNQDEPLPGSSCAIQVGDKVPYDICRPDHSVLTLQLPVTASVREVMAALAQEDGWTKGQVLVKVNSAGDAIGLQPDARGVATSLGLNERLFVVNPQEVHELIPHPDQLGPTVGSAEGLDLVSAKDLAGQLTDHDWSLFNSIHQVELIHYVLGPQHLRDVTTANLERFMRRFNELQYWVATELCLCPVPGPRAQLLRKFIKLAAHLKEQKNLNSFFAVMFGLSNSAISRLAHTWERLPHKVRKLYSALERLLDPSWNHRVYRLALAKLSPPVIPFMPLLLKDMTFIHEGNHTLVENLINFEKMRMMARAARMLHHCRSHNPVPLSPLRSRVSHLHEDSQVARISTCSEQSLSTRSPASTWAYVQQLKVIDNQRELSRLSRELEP
Procedure, shortened: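 Nucleotide exchange uses 100 nM EPAC1, 250 nM RAP1B-BODIPY-GDP and 50 uM GDP, with compounds in a concentration-titration series. After 5 min at room temperature, fluorescence (480 nm ex/540 nm em) is read every 5 min for 30 min. Data are normalized to control ATA and DMSO.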
With `COc1cc(/C=C2\C(=N)N3N=C(S(C)(=O)=O)SC3=NC2=O)ccc1OS(=O)(=O)c1ccc(C)cc1` the Potency was 60.1 µM (active).
`O=C(Cc1ccc(F)cc1)Nc1ccccc1Sc1ccccc1` was tested, and the Potency was “inactive”.
`N#Cc1c(C(F)(F)F)cc(-c2ccccc2)nc1SCc1nc(N)nc(N2CCOCC2)n1` was tested, and the Potency was “inactive”.
With `COC(=O)c1c(-c2ccc(OC)cc2)sc2ccc(OC)cc12` the Potency was “inactive”.
For `Cc1cccc(C(=O)Oc2ccc(/C=N/NC(=O)c3cc(O)cc(O)c3)cc2)c1`, the Potency was 16.9 µM (active).
With `Cc1oc2c(c1C(=O)c1ccccc1)C(=O)C(=O)c1ccccc1-2` the Potency was 42.6 µM (active).
With `CN1OC[C@@H]2CN(Cc3ccc(Cl)cc3)[C@H](c3ccc(-n4ccnc4)cc3)C[C@@H]21` the Potency was “inactive”.
`Cc1nc(-c2ccc(C(=O)Nc3cccc(Br)c3)cc2)cs1` was tested, and the Potency was “inactive”.
In the case of `CCCc1nc2c3ccccc3ccn2c1CC(C)(C)C`, the Potency is reported as “inactive”.
With `COc1ccc(NC(=O)c2cc(-c3ccco3)nc3ccccc23)cc1S(=O)(=O)N1CCOCC1` the Potency was 9.53 µM (active).
For `CCCCn1nnnc1C(c1ccccc1)N1CCN(c2ccc(F)cc2)CC1` (stereo not drawn), the Potency was “inactive”.
For `CCSc1nc(-c2ccccc2)nc2c1CCCC2`, the Potency was “inactive”.
`CCOC(=O)c1ccccc1NC(=O)COC(=O)C(Cc1c[nH]c2ccccc12)NC(C)=O` (stereo not drawn) was tested, and the Potency was “inactive”.
In the case of `O=[N+]([O-])c1ccccc1O[C@@H]1O[C@H](CO)[C@H](O)[C@H](O)[C@H]1O`, the Potency is reported as “inactive”.
In the case of `COc1ccc(/C=C2\N=C(SC)N(c3ccccc3OC)C2=O)cc1`, the Potency is reported as “inactive”.
With `COc1cc(/C=C2\C(=O)N(c3cccc(C(=O)O)c3)N=C2C)ccc1OCc1ccccc1` the Potency was 37.9 µM (active).
For `CCCCCCc1cc2cc(-c3nnc(-c4ccc(C)cc4)o3)c(=O)oc2cc1O`, the Potency was “inactive”.
With `COc1ccccc1N(CC(=O)Nc1ccc(Br)cc1F)S(=O)(=O)c1cccs1` the Potency was “inactive”.
`COc1ccc(C(=O)N/N=C/c2ccc3cccc(OCc4ccccc4)c3n2)cc1` was tested, and the Potency was “inactive”.
In the case of `CC(C)NC(=O)c1sc(=S)n2c1[nH]c(=O)c1ccc(C(=O)NCCc3ccc(Cl)cc3)cc12`, the Potency is reported as 50.1 µM (active).
With `COCCN(C(=O)c1cc2c(s1)CCCCC2)c1c(N)n(Cc2ccccc2)c(=O)[nH]c1=O` the Potency was “inactive”.
`CCOc1ccc(-n2c(SCC(=O)Nc3ccc(F)cc3)nc3c([nH]c4ccccc43)c2=O)cc1` was tested, and the Potency was “inactive”.
For `CCN(CC1COc2ccccc2O1)C(=O)CN1C(=O)NC(C)(c2ccc(C)cc2)C1=O` (stereo not drawn), the Potency was “inactive”.
Potency is the fitted concentration of half-maximal effect.
